# Data: PubChem BioAssay
# “And” between values parts separate entries of the source, which are not always exact repeats. Equal entries are not always repeated. A number with no mark means an inactive call. The list shows a part of the results. The source made the active and inactive calls.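 The calls were made as follows, unless noted: active = mean inhibition above 46.68%, the untreated control wells mean plus 3 SD; inactive = the rest.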
# What was measured:
# [1] = biological target: Nuclear receptor coactivator 3 (Homo sapiens) (UniProt Q9Y6Q9); assay: NCOA3 GAL4-fusion reporter inhibition – cell-based, luminescence, quadruplicate, confirmation (AID 588792;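 active = mean inhibition over 43.08%, the solvent-only control mean plus 3 SD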;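 also: 0% = DMSO treated cells and 100% = gossypol at 36 µM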); conditions: HEK293 GAL4-SRC3 luciferase reporter, at 3.6 µM, active compounds read high
# Sequence of Nuclear receptor coactivator 3 (Homo sapiens) (Q9Y6Q9 whole entry, looked up, the tested form may be a part): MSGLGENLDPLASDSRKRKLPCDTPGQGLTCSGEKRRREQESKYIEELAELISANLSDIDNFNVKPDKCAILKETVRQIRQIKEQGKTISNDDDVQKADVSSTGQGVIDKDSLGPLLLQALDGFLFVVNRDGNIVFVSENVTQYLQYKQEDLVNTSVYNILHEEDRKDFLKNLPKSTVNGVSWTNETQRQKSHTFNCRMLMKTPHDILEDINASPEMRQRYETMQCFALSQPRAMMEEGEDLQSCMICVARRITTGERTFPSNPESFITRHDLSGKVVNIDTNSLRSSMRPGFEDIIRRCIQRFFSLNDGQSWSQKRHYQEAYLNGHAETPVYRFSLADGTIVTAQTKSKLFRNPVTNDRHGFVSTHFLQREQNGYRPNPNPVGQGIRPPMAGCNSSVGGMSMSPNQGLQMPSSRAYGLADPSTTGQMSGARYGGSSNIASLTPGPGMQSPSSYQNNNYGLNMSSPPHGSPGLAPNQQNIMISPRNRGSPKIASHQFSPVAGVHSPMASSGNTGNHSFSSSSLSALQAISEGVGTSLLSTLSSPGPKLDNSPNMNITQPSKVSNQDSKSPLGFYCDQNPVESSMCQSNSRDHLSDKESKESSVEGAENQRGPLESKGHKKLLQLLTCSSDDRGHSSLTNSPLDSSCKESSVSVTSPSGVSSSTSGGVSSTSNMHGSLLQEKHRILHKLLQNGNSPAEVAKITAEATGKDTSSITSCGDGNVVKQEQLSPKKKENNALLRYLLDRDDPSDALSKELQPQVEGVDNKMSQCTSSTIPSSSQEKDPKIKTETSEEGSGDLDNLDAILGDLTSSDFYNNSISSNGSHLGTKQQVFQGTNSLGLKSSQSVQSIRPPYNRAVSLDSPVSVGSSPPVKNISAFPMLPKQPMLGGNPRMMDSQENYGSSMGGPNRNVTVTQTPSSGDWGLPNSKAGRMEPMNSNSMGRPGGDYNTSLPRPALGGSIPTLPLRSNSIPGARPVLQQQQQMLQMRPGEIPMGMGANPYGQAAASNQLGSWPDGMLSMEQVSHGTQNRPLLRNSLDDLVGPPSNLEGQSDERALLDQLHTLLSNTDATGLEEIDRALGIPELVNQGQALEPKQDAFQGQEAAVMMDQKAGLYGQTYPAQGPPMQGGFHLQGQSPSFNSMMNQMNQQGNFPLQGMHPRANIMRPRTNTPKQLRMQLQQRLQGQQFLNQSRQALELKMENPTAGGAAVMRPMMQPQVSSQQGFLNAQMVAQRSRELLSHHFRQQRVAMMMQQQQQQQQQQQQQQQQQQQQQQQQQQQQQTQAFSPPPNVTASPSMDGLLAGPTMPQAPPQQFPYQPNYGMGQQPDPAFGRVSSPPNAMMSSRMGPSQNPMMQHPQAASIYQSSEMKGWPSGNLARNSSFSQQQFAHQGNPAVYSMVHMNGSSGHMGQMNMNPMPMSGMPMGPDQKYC
# [2] = test system: transactivating tegument protein VP16 (Human herpesvirus 1), Gal4-VP16 luciferase reporter; assay: repression of VP16-driven luciferase reporter – cell-based, luminescence, high throughput, counter-screen for SRC3 inhibitor project (AID 588794; in the data active = inhibition above about 30%); conditions: mammalian cells, at 3.6 µM, active compounds read high
# [3] = test system: transactivating tegument protein VP16 (Human herpesvirus 1); assay: compounds suppressing VP16-driven luciferase signal – cell-based, luminescence, single concentration, counter-screen for SRC2 inhibitor project (AID 652007; in the data active = inhibition above about 36%); conditions: cell-based VP16 transactivation luciferase reporter, at 8.9 µM, active compounds read high
# [4] = biological target: Nuclear receptor coactivator 2 (Homo sapiens) (UniProt Q15596); assay: inhibition of GAL4-SRC2 driven luciferase expression – cell-based, luminescence, HEK293, triplicate, confirmation (AID 652008;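 active = mean inhibition above 46.5%, the solvent-only control mean plus 3 SD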;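 also: 0% = DMSO-treated cells and 100% = Gossypol at 36 µM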); conditions: HEK293 GAL4-SRC2 luciferase reporter, at 8.9 µM, active compounds read high
# Sequence of Nuclear receptor coactivator 2 (Homo sapiens) (Q15596 whole entry, looked up, the tested form may be a part): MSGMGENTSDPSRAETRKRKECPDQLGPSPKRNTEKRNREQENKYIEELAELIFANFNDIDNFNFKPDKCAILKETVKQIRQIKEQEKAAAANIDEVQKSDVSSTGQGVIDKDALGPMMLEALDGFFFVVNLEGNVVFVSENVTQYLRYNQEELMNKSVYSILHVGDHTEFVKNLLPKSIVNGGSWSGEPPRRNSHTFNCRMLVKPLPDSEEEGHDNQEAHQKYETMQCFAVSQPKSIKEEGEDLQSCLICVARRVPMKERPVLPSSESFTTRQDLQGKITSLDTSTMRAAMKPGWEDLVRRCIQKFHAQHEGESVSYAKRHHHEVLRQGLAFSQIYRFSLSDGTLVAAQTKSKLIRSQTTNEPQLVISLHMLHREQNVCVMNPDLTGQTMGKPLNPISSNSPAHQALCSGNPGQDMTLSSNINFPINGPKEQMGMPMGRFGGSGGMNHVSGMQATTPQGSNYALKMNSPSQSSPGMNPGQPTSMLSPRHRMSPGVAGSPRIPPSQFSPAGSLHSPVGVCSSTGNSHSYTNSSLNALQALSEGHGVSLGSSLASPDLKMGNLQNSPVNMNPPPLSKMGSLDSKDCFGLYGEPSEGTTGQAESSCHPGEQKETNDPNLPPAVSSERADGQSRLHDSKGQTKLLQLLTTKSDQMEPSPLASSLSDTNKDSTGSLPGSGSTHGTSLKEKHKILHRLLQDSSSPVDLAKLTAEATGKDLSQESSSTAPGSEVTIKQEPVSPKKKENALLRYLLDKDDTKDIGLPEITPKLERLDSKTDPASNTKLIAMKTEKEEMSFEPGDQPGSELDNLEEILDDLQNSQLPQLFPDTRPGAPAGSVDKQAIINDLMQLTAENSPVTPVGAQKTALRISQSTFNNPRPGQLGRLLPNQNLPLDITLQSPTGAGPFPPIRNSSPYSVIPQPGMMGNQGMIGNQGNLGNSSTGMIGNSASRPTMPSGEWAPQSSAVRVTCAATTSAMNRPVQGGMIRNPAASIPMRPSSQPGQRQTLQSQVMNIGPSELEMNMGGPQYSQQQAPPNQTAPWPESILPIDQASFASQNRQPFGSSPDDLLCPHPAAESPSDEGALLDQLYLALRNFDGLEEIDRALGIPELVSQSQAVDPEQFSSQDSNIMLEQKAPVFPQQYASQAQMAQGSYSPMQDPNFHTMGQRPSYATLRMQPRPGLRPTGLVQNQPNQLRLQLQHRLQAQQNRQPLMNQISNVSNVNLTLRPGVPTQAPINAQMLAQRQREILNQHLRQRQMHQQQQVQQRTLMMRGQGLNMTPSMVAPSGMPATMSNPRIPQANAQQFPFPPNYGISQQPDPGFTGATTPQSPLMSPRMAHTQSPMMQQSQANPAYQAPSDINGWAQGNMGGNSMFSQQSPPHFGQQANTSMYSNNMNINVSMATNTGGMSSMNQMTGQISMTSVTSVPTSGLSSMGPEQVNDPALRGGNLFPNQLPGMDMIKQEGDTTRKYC
# [5] = biological target: Nuclear receptor coactivator 1 (Homo sapiens) (UniProt Q15788); assay: NCOA1 GAL4-fusion reporter inhibition – cell-based, luminescence, quadruplicate, confirmation (AID 588820); conditions: HEK293 GAL4-SRC1 luciferase reporter, at 3.6 µM, active compounds read high;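 also: 0% = DMSO wells and 100% = gossypol 36 µM treated wells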
# Sequence of Nuclear receptor coactivator 1 (Homo sapiens) (Q15788 whole entry, looked up, the tested form may be a part): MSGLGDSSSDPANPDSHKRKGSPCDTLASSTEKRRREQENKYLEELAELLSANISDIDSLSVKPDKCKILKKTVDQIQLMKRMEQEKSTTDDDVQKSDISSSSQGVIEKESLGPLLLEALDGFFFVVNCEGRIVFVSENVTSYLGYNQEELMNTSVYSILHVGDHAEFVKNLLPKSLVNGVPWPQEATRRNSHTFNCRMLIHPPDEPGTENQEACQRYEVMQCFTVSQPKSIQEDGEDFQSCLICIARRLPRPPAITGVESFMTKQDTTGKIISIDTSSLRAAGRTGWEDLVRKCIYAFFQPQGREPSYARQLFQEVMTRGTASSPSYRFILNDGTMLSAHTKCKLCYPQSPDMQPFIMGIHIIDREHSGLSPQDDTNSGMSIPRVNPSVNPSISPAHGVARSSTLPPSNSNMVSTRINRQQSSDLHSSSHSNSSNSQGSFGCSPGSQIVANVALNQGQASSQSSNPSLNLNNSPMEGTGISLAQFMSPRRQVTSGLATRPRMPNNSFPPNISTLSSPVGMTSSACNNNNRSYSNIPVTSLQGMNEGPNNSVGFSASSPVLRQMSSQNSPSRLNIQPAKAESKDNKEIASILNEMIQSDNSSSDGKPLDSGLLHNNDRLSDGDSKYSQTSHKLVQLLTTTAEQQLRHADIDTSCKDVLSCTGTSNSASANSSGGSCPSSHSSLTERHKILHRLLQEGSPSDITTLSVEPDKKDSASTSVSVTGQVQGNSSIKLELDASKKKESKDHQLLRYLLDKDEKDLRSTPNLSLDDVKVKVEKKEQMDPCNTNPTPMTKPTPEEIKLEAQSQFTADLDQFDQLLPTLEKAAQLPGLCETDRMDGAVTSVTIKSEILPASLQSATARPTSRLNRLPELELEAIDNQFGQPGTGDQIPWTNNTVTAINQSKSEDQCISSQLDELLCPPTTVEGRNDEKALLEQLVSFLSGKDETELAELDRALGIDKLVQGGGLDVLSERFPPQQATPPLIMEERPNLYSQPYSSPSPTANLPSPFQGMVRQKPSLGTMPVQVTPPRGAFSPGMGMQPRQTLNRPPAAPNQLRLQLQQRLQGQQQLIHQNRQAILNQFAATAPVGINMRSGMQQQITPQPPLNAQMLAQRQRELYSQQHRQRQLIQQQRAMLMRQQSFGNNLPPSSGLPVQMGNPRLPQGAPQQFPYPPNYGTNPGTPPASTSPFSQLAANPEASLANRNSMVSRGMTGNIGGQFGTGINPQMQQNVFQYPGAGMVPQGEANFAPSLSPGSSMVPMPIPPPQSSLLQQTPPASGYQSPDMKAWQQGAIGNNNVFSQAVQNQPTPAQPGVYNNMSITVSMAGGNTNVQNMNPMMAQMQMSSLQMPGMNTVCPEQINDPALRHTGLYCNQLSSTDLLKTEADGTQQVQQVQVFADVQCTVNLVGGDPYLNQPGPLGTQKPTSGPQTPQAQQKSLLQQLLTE
# [6] = repression of VP16-driven luciferase reporter – cell-based, luminescence, high throughput, counter-screen for SRC1 inhibitor project (AID 588824; in the data active = inhibition above about 25%); conditions: cell-based VP16 transactivation luciferase luminescence; at 3.6 µM; active compounds read high
# [7] = StAR promoter reporter inhibitors, counter-screen for LRH-1 inverse agonist project, cell-based, luminescence, high throughput (AID 651611; in the data active = inhibition above about 28%); conditions: StAR promoter luciferase reporter counterscreen, at 3.6 µM, active compounds read high
# [8] = biological target: Nuclear receptor subfamily 5 group A member 2 (Homo sapiens) (UniProt O00482); assay: NR5A2 activity suppression in reporter cells – cell-based, luminescence, confirmation (AID 651613; in the data active = inhibition above about 42%;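 also: HEK293T cells co-transfected with LRH-1 and StAR promoter luciferase reporter; 0% = vehicle wells and 100% = parental cells lacking receptor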); conditions: cell-based LRH-1 luciferase reporter, inverse agonism; at 3.6 µM; active compounds read high
# [9] = biological target: Steroidogenic factor 1 (Homo sapiens) (UniProt Q13285); assay: inverse agonism at SF1 nuclear receptor – cell-based, luminescence, high throughput, counter-screen for LRH-1 inverse agonist project (AID 651614; in the data active = inhibition above about 44%;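 also: cells cotransfected with StAR promoter reporter and SF1 expression vector; 0% = vehicle on cells with receptor and 100% = vehicle on cells lacking receptor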); conditions: cell-based SF1 luciferase reporter, at 3.6 µM, active compounds read high
# Sequence of Steroidogenic factor 1 (Homo sapiens) (Q13285 whole entry, looked up, the tested form may be a part): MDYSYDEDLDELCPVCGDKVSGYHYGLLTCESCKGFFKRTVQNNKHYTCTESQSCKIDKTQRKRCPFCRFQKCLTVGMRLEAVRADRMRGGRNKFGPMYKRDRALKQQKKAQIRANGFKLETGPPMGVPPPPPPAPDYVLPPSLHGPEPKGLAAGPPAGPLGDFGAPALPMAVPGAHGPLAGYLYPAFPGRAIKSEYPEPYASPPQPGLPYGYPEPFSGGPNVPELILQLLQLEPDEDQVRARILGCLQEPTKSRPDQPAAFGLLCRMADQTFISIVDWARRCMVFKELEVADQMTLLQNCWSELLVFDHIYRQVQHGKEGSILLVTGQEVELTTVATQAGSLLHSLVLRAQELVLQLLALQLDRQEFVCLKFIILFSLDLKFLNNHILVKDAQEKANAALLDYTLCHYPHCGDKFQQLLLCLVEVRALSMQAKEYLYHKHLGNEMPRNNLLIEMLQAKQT
# [10] = compounds suppressing VP16-driven luciferase signal – cell-based, luminescence, high throughput, counter-screen for LRH-1 inverse agonist project (AID 651615; in the data active = inhibition above about 33%); conditions: Gal4-VP16 luciferase reporter cells, at 3.6 µM, active compounds read high
# [11] = biological target: Receptor-interacting serine/threonine-protein kinase 2 (Homo sapiens) (UniProt O43353); assay: inhibitors of RIPK2 association with NOD2 – fluorescence, CHO cells, BLA complementation, triplicate, confirmation (AID 624370;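 active = mean inhibition across replicates above a set limit taken from the earlier primary screen, cut at about 21% in these data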;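 also: 0% = DMSO-only wells and the high end = clavulanate BLA-blocked wells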); conditions: CCF4 FRET, at 4.98 µM, active compounds read high
# [12] = BLA reporter readout interference – cell-based, CHO-K1 CMV-bla, CCF4 FRET, fluorescence, artefact control for NOD2-RIPK2 interaction inhibitor project, confirmation (AID 624371;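 active = mean inhibition above the low-control mean inhibition plus three low-control SD, cut at about 11% in these data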;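 also: 0% = DMSO only wells and 100% = clavulanate high control wells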); conditions: CCF4 FRET ratio, counterscreen, at 4.98 µM, active compounds read high
# [13] = biological target: Photoreceptor-specific nuclear receptor (Homo sapiens) (UniProt Q9Y5X4); assay: retest of NR2E3-NCOR disrupting agonists – cell-based, luminescence, CHO-S two-hybrid, confirmation (AID 624378;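 active = average inhibition above a cutoff equal to the mean inhibition of all tested compounds plus one SD, cut at about 70% in these data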;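 also: 0% = DMSO in NR2E3 cells and 100% = DMSO in cells lacking NR2E3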); conditions: CHO-S mammalian two-hybrid NR2E3-NCOR, luciferase luminescence; at 3.98 µM; active compounds read high
# [14] = nonselective effects on VP16 transactivation – cell-based, luminescence, CHO-S, high throughput, counter-screen for NR2E3 agonist project, confirmation (AID 624379;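 active = mean inhibition above a cutoff equal to the average over all tested compounds plus one standard deviation, cut at about 70% in these data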;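 also: luciferase from a UAS reporter driven by GAL4-VP16 transactivation; 0% = DMSO with VP16-transfected cells and 100% = DMSO with cells lacking VP16; higher means less reporter light so more repression of VP16 activity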); conditions: CHO-S GAL4-VP16 luciferase reporter, at 3.98 µM, active compounds read high
structure (smiles),measurement,setting,value
CN1C2CCC1/C(=C/c1ccccn1)C(=O)/C2=C\c1ccccn1,inhibition,[1],-0.02%
same,inhibition,[2],80.8% (active)
same,inhibition,[3],75% (active)
same,inhibition,[4],70.9% (active)
CCC(c1nnnn1Cc1ccccc1)N1CCC(n2c(=O)[nH]c3ccccc32)CC1 (stereo unspecified),inhibition,[5],-50.1%
same,inhibition,[6],0.59%
Cc1cccc(-n2c(C)nc3ccccc3c2=O)c1C,inhibition,[5],2%
same,inhibition,[6],9.3%
C[C@H]1CCC/C=C/[C@@H]2C[C@H](O)C[C@H]2[C@H](O)/C=C/C(=O)O1,inhibition,[1],70% (active) and 66.5% (active)
same,inhibition,[2],76.2% (active) and 77.2% (active)
same,inhibition,[7],77.6% (active) and 82% (active)
same,inhibition,[8],82.1% (active) and 88.7% (active)
same,inhibition,[9],75% (active) and 80.4% (active)
same,inhibition,[10],78.7% (active) and 78.3% (active)
Cc1cccc(C)c1-n1nnnc1C(c1cccs1)N1CCC2(CC1)C(=O)NCN2c1ccccc1 (stereo unspecified),inhibition,[5],22.3%
same,inhibition,[6],4.87%
CC(=O)c1cn(Cc2ccccc2F)c2ccccc12,inhibition,[5],-1.96%
same,inhibition,[6],35.7% (active)
CC(=O)OC1C2(CC3N4C(=O)C5(CO)SSC4(CC31O)C(=O)N5C)OC(C)C(C)(C)C2=O (stereo unspecified),inhibition,[1],95.9% (active)
same,inhibition,[2],94.1% (active)
same,inhibition,[11],41.9% (active)
same,inhibition,[12],0.4%
same,inhibition,[13],98.8% (active)
same,inhibition,[14],99.1% (active)
same,inhibition,[7],96.3% (active)
same,inhibition,[8],110% (active)
same,inhibition,[9],98.4% (active)
same,inhibition,[10],97.4% (active)
C1=NCCc2c1[nH]c1ccccc21,inhibition,[1],27.8%
same,inhibition,[2],-13.4%
same,inhibition,[7],14.4%
same,inhibition,[8],50.2% (active)
same,inhibition,[9],44.8% (active)
same,inhibition,[10],-11.6%
CCC(C)(C)n1nnnc1CN1CCC(n2c(C)nc3cc(C(F)(F)F)ccc32)CC1,inhibition,[5],17.3%
same,inhibition,[6],-2.08%
CCCCC(CC)COCCCN=Cc1c(O)[nH]c(=S)[nH]c1=O (stereo unspecified),inhibition,[5],29.9%
same,inhibition,[6],17.5%
COc1ccc(-n2nnnc2C(c2cccc3ccccc23)N2CCC3(CC2)C(=O)NCN3c2ccccc2)cc1 (stereo unspecified),inhibition,[5],-1.91%
same,inhibition,[6],5.57%
CCCOC(=O)c1ccc(-[n+]2c(-c3ccccc3)cc(-c3ccccc3)cc2-c2ccccc2)cc1,inhibition,[1],44.1% (active)
same,inhibition,[2],65.5% (active)
same,inhibition,[7],64.9% (active)
same,inhibition,[8],110% (active)
same,inhibition,[9],88.8% (active)
same,inhibition,[10],96.6% (active)
same,inhibition,[3],31.1%
same,inhibition,[4],31.8%
COc1cc2nc(CN3CC=C(c4ccccc4)CC3)[nH]c(=O)c2cc1OC,inhibition,[1],37.9%
same,inhibition,[2],39.7% (active)
same,inhibition,[7],72.7% (active)
same,inhibition,[8],97.1% (active)
same,inhibition,[9],77.1% (active)
same,inhibition,[10],73.8% (active)
same,inhibition,[3],-4.49%
same,inhibition,[4],24.4%
